# About 79,000 compounds went through this panel and 15% of them were active in at least one assay; those are over-represented in the sample as a whole. Values without a mark were called inactive. Calls of active or inactive are those of the source. Rule as the data show it: active = growth inhibition above about 70%; inactive = the rest.
# Tests used:
# [1] = NCI Yeast Anticancer Drug Screen. Data for the rad52 strain (AID 147);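 also: 0% = growth of vehicle-treated control cultures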; details: S. cerevisiae rad52 mutant growth inhibition, active compounds read high
# Outline: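 Measured: yeast growth inhibition. System: strain with a defined DNA damage repair alteration. Reference: vehicle-treated control cultures.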
# [2] = NCI Yeast Anticancer Drug Screen. Data for the wt1 strain (AID 149);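 also: 0% = growth of vehicle-treated wt1 cultures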; details: S. cerevisiae wt1 strain (SPY 50644) growth inhibition, active compounds read high
# Outline: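 Measured: growth of wt1 yeast under compound versus vehicle treatment, reported as inhibition.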
# [3] = NCI Yeast Anticancer Drug Screen. Data for the rad50EPP+ strain (AID 151);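 also: 0% = growth of vehicle-treated control cultures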; details: S. cerevisiae rad50 mutant strain, active compounds read high
# Outline: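 One strain with a rad50 alteration (rad50EPP+) was compound-treated, its growth then compared to that of vehicle controls.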
# [4] = NCI Yeast Anticancer Drug Screen. Data for the mgt1 strain (AID 153); details: S. cerevisiae mgt1 mutant growth inhibition, active compounds read high
# Outline: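 After exposure of the mgt1 yeast mutant to compound, growth was measured and reported as inhibition compared with vehicle controls.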
# [5] = NCI Yeast Anticancer Drug Screen. Data for the rad50 strain (AID 155);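 also: 0% = growth of vehicle-only cultures of the same strain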; details: S. cerevisiae rad50 strain growth inhibition, active compounds read high
# Outline: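 Growth of the mutant yeast was measured after compound exposure and referenced to vehicle-treated cultures.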
# [6] = NCI Yeast Anticancer Drug Screen. Data for the mec2-1 strain (AID 157); details: S. cerevisiae mec2-1 strain, active compounds read high
# Outline: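 Test agents were screened against the mec2-1 yeast strain, with defined DNA repair or cell cycle alteration. Growth was scored as inhibition against vehicle-only controls.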
# [7] = NCI Yeast Anticancer Drug Screen. Data for the rad14 strain (AID 159);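 also: 0% = growth of vehicle-treated control cultures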; details: S. cerevisiae rad14 strain growth inhibition, active compounds read high
# Outline: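 Here, inhibition of yeast growth was measured after compound exposure, using a strain with a genetic defect in DNA damage repair and vehicle-treated cultures as the reference.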
# [8] = NCI Yeast Anticancer Drug Screen. Data for the sgs1 mgt1 strain (AID 161);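 also: 0% = growth of cultures given vehicle only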; details: S. cerevisiae sgs1 mgt1 strain, active compounds read high
# Outline: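 Mutant yeast exposed to compound; growth scored against vehicle-only wells.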
# [9] = NCI Yeast Anticancer Drug Screen. Data for the CLN2oe strain (AID 163);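 also: 0% = growth of vehicle-only control cultures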; details: S. cerevisiae CLN2oe strain, active compounds read high
# Outline: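 Here, growth inhibition in a cell-cycle-altered yeast strain after compound exposure was quantified against vehicle control growth.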
# [10] = NCI Yeast Anticancer Drug Screen. Data for the cln2 rad14 strain (AID 165);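 also: 0% = growth equal to vehicle treated cultures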; details: S. cerevisiae cln2 rad14 strain, active compounds read high
# Outline: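 Growth of compound-exposed yeast (cln2 rad14 genotype) measured and expressed as inhibition relative to vehicle.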
# [11] = NCI Yeast Anticancer Drug Screen. Data for the bub3 strain (AID 167); details: S. cerevisiae bub3 mutant strain, active compounds read high
# Outline: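 Whole-cell yeast assay. The mutant strain was incubated with compounds, and growth inhibition was determined by comparison with vehicle-treated cells.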
# [12] = NCI Yeast Anticancer Drug Screen. Data for the wt2 strain (AID 169);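 also: 0% = growth of vehicle-treated yeast cultures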; details: S. cerevisiae wt2 strain growth inhibition, active compounds read high
# Outline: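 Genetically defined yeast strains from a DNA-repair/cell-cycle panel were used. Compound-exposed yeast growth was measured, and the inhibition was calculated relative to vehicle treatment.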
# [13] = NCI Yeast Anticancer Drug Screen. Data for the mlh1 strain (AID 171);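 also: 0% = growth of vehicle-treated control cultures of the same strain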; details: S. cerevisiae mlh1 strain growth inhibition, active compounds read high
# Outline: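 Here the genetically defined yeast mutant is grown with each compound, and the extent to which its growth falls below that of vehicle-exposed cells is reported.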
# [14] = NCI Yeast Anticancer Drug Screen. Data for the sgs1 strain (AID 173);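 also: 0% = growth of vehicle-only control cultures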; details: S. cerevisiae sgs1 mutant, active compounds read high
# Outline: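 Relative growth inhibition, referenced to vehicle, was determined in a yeast strain with a defined alteration affecting DNA damage repair or cell cycle control after compound exposure.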
# [15] = NCI Yeast Anticancer Drug Screen. Data for the mlh1 rad18 strain (AID 175); details: S. cerevisiae mlh1 rad18 strain growth inhibition, active compounds read high
# Outline: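 In this whole-cell yeast screen, a strain with altered DNA damage repair is challenged with compound, and its growth is measured against matched vehicle-treated controls.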
# [16] = NCI Yeast Anticancer Drug Screen. Data for the rad18 strain (AID 177); details: S. cerevisiae rad18 mutant growth inhibition, active compounds read high
# Outline: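 Screen uses a yeast strain with a defined lesion in DNA damage repair; compound effect is read as loss of growth compared to untreated vehicle cultures.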
# [17] = at 5.0 µM (retest, dose inferred, filed as 0.5)
# [18] = at 50.0 µM (retest, dose inferred, filed as 5.0)
structure (smiles),measurement,setting,value
CCc1c(Cl)c(C)c(Cl)c(O)c1Cl,growth inhibition,[1]; at 1.2 µM,-22%
same,growth inhibition,[1]; at 3.7 µM,-30%
same,growth inhibition,[1]; at 11.0 µM,-9%
same,growth inhibition,[1]; at 33.0 µM,97% (active)
same,growth inhibition,[1]; at 100.0 µM,99% (active)
same,growth inhibition,[2]; at 1.2 µM,-27%
same,growth inhibition,[2]; at 3.7 µM,-25%
same,growth inhibition,[2]; at 11.0 µM,1%
same,growth inhibition,[2]; at 33.0 µM,93% (active)
same,growth inhibition,[2]; at 100.0 µM,98% (active)
same,growth inhibition,[3]; at 1.2 µM,-7%
same,growth inhibition,[3]; at 3.7 µM,0%
same,growth inhibition,[3]; at 11.0 µM,32%
same,growth inhibition,[3]; at 33.0 µM,87% (active)
same,growth inhibition,[3]; at 100.0 µM,96% (active)
same,growth inhibition,[4]; at 1.2 µM,-33%
same,growth inhibition,[4]; at 3.7 µM,-32%
same,growth inhibition,[4]; at 11.0 µM,-14%
same,growth inhibition,[4]; at 33.0 µM,98% (active)
same,growth inhibition,[4]; at 100.0 µM,99% (active)
same,growth inhibition,[5]; at 1.2 µM,-11%
same,growth inhibition,[5]; at 3.7 µM,-28%
same,growth inhibition,[5]; [17],57%
same,growth inhibition,[5]; at 11.0 µM,6%
same,growth inhibition,[5]; at 33.0 µM,96% (active)
same,growth inhibition,[5]; [18],98% (active)
same,growth inhibition,[5]; at 50.0 µM,92% (active)
same,growth inhibition,[5]; at 100.0 µM,99% (active)
same,growth inhibition,[6]; at 1.2 µM,-28%
same,growth inhibition,[6]; at 3.7 µM,-12%
same,growth inhibition,[6]; [17],61%
same,growth inhibition,[6]; at 11.0 µM,2%
same,growth inhibition,[6]; at 33.0 µM,95% (active)
same,growth inhibition,[6]; [18],98% (active)
same,growth inhibition,[6]; at 50.0 µM,93.3% (active)
same,growth inhibition,[6]; at 100.0 µM,97% (active)
same,growth inhibition,[7]; at 1.2 µM,-11%
same,growth inhibition,[7]; at 3.7 µM,-12%
same,growth inhibition,[7]; at 11.0 µM,10%
same,growth inhibition,[7]; at 33.0 µM,98% (active)
same,growth inhibition,[7]; at 100.0 µM,99% (active)
same,growth inhibition,[8]; [17],-16%
same,growth inhibition,[8]; [18],97% (active)
same,growth inhibition,[8]; at 50.0 µM,93.8% (active)
same,growth inhibition,[9]; at 1.2 µM,13%
same,growth inhibition,[9]; at 3.7 µM,17%
same,growth inhibition,[9]; at 11.0 µM,11%
same,growth inhibition,[9]; at 33.0 µM,90% (active)
same,growth inhibition,[9]; at 100.0 µM,99% (active)
same,growth inhibition,[10]; [17],38%
same,growth inhibition,[10]; [18],98% (active)
same,growth inhibition,[10]; at 50.0 µM,92.8% (active)
same,growth inhibition,[11]; at 1.2 µM,1%
same,growth inhibition,[11]; at 3.7 µM,-4%
same,growth inhibition,[11]; [17],16%
same,growth inhibition,[11]; at 11.0 µM,5%
same,growth inhibition,[11]; at 33.0 µM,96% (active)
same,growth inhibition,[11]; [18],98% (active)
same,growth inhibition,[11]; at 50.0 µM,92.9% (active)
same,growth inhibition,[11]; at 100.0 µM,99% (active)
same,growth inhibition,[12]; at 1.2 µM,-8%
same,growth inhibition,[12]; at 3.7 µM,-12%
same,growth inhibition,[12]; at 11.0 µM,2%
same,growth inhibition,[12]; at 33.0 µM,97% (active)
same,growth inhibition,[12]; at 100.0 µM,99% (active)
same,growth inhibition,[13]; at 1.2 µM,-12%
same,growth inhibition,[13]; at 3.7 µM,-8%
same,growth inhibition,[13]; at 11.0 µM,7%
same,growth inhibition,[13]; at 33.0 µM,95% (active)
same,growth inhibition,[13]; at 100.0 µM,99% (active)
same,growth inhibition,[14]; at 1.2 µM,-4%
same,growth inhibition,[14]; at 3.7 µM,-13%
same,growth inhibition,[14]; at 11.0 µM,14%
same,growth inhibition,[14]; at 33.0 µM,96% (active)
same,growth inhibition,[14]; at 100.0 µM,99% (active)
same,growth inhibition,[15]; [17],38%
same,growth inhibition,[15]; [18],98% (active)
same,growth inhibition,[15]; at 50.0 µM,92% (active)
same,growth inhibition,[16]; at 1.2 µM,-19%
same,growth inhibition,[16]; at 3.7 µM,-32%
same,growth inhibition,[16]; at 11.0 µM,-19%
same,growth inhibition,[16]; at 33.0 µM,96% (active)
same,growth inhibition,[16]; at 100.0 µM,99% (active)

# Source: PubChem BioAssay (NCI)
